This note sets out measurements from PubChem BioAssay (EPA / NIEHS).

Inconclusive results are not listed. Activity calls are given as the source filed them. Rule for the calls, unless noted: active = hit-call score of the fitted dose curve at least 0.9, where 1 is the maximum; inactive = score below 0.9.

The target of test [1] is Estrogen receptor (Homo sapiens) (UniProt P03372). The experiment in a line: CCTE_Deisenroth_AIME_384WELL_LUC_Active: CCTE's 384-well Estrogen Receptor Transactivation Assay with AIME metabolic competence (ERTA luciferase; metabolism positive), Deisenroth Lab (AID 2284030; active = hit-call score of the fitted dose curve at least 0.9, where 1 is the maximum). An outline of the steps: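 AIME metabolism-positive mode: chemicals 0.002 - 200 uM, 2 h with alginate-bound PB/BNF-induced rat S9 → medium to VM7Luc4E2 ERTA, 24 h → luciferase. Positive fit vs 17beta-estradiol; n=4 typical.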
Chain of Estrogen receptor (Homo sapiens) (P03372 whole entry, looked up): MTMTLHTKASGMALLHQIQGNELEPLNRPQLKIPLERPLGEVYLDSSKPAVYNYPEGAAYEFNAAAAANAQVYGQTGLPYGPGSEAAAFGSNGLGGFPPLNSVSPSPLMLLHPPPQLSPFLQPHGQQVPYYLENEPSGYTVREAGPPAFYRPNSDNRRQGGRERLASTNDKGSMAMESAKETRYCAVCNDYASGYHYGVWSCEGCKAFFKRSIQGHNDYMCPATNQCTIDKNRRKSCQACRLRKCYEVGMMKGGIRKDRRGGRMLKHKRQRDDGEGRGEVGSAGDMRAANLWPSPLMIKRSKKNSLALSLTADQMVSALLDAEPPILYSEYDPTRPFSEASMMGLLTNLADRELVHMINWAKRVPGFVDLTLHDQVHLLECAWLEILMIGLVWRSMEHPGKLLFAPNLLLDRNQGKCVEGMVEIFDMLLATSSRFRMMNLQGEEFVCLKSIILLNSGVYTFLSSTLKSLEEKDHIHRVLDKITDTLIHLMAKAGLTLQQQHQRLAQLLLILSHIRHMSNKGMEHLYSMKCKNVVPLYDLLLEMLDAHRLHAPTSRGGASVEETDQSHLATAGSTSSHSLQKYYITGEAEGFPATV

Test [2] is described as follows: CCTE_Deisenroth_AIME_384WELL_CTox_Active: Cytotoxicity Assessment (CTOX) in CCTE's 384-well Estrogen Receptor Transactivation Assay with AIME metabolic competence (metabolism positive), Deisenroth Lab (AID 2284037; active = hit-call score of the fitted dose curve at least 0.9, where 1 is the maximum;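 note: chemicals first conditioned 2 h by alginate-bound induced rat liver S9 before cells; activity means signal loss indicating cell death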). An outline of the steps: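 VM7Luc4E2 breast cells received medium pre-incubated 2 h with chemical over alginate microspheres holding induced male Sprague Dawley rat liver S9; viability read 24 h later by protease-substrate fluorescence. Loss of signal, bidirectional fit, 0.002–200 uM.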

Test [3] is described as follows: CCTE_Shafer_MEA_acute_burst_percentage_mean: CCTE's Neural Acute Assay for Percentage of Spikes in a Burst, Shafer Lab (AID 2284017).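 For AC50: curve fitted for loss of signal so potency reflects decreased burst percentage.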 An outline of the steps:
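Primary rat cortical neurons on 48-well MEA plates, treated on DIV 13 or 15 at 0.03-40 uM. Spikes detected at 8x rms noise at 37C; percent change from 40-min baseline to 40-min post-dose recording, fitted versus DMSO.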

A short description of test [4]: CCTE_Shafer_MEA_acute_burst_percentage_std: CCTE's Neural Acute Assay for Standard Deviation of Burst Percentage, Shafer Lab (AID 2284018).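 Note: fitted in the negative direction so actives lower burst percentage SD.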 An outline of the steps:
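Primary rat cortical neurons on 16-electrode MEA wells were recorded 40 min at baseline (DIV 13 or 15), then 40 min after compound (0.03-40 uM), at 37 C. Well value is SD across electrodes of spikes-in-bursts/total spikes; endpoint is percent change, DMSO-referenced.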

A short description of test [5]: CCTE_Shafer_MEA_acute_per_network_burst_spike_number_mean: CCTE's Neural Acute Assay for Average Number of Spikes in a Network Burst, Shafer Lab (AID 2284019).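 For AC50: curve fitted for loss of signal so actives reduce spikes per network burst.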 An outline of the steps: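 Primary rat cortical neurons on 16-electrode MEA wells, DIV 13 or 15, 37 C; 40-min baseline then 40-min recording with compound (0.03-40 uM). Spikes per network burst (total spikes/number of bursts) expressed as percent change from baseline, DMSO reference.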

Test [6] can be described thus: CCTE_Shafer_MEA_acute_per_network_burst_spike_number_std: CCTE's Neural Acute Assay for Standard Deviation of Number of Spikes in a Network Burst, Shafer Lab (AID 2284020).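 Note: fitted for decrease in spike-number SD versus DMSO so actives lower it.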 An outline of the steps:
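Primary rat cortical neurons on 48-well MEAs (16 electrodes/well) recorded at DIV 13 or 15: 40-min baseline, then 40 min with compound (0.03-40 uM), 37 C. Value is percent change in SD of spikes per network burst, relative to DMSO.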

The nature of test [7]: CCTE_Shafer_MEA_acute_per_network_burst_electrodes_number_mean: CCTE's Neural Acute Assay for Mean Number of Electrodes in a Network Burst, Shafer Lab (AID 2284021).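 Note: curves fitted for decreases only so hits reduce electrodes per burst.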 An outline of the steps: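 Primary rat cortical networks, mwMEA, 37 C. 20 min stabilization, 40 min baseline, compound 0.03-40 uM, 40 min re-record. Wells need >=10 active electrodes; percent change per well, negative fitting direction.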

Test [8] is described as follows: CCTE_Shafer_MEA_acute_network_burst_percentage: CCTE's Neural Acute Assay for Percentage of Network Bursts, Shafer Lab (AID 2284022).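 Note: curves fitted for loss so actives lower network burst percentage.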 An outline of the steps:
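Readout is the fraction of spikes falling in network bursts, expressed as per-well percent change from a 40-min pre-exposure baseline. Primary rat cortical neurons on MEA were exposed to 0.03-40 uM compound on DIV 13 or 15 and recorded for 40 min at 37 C.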

Test [9] is described as follows: CCTE_Shafer_MEA_acute_cross_correlation_HWHM: CCTE's Neural Acute Assay for Cross Correlation at Half Width at Half Maximum, Shafer Lab (AID 2284026).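 For outcome: spontaneous network firing of rat primary cortical neurons on multiwell microelectrode arrays.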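 Note: percent change per well from pre-dose baseline in spike cross-correlogram half width; hits are a decrease in cross-correlogram half width relative to DMSO.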 An outline of the steps: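 Rat cortical neuron cultures on microelectrode arrays were equilibrated 20 min at 37 C, recorded 40 min at baseline, then 40 min after compound addition (0.03-40 uM, ≥3 wells). Spikes were detected at 8x rms noise after 300-5000 Hz band-pass filtering.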

Test [10] is described as follows: CCTE_Shafer_MEA_acute_synchrony_index: CCTE's Neural Acute Assay for Synchrony, Shafer Lab (AID 2284027).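 Note: fitted for loss of signal so actives lower synchrony relative to DMSO.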 An outline of the steps:
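Readout is percent change in the unitless network synchrony index (0 low, 1 high) between a 40-min baseline and a 40-min recording in compound. Cultures were primary rat cortical neurons on MEAs, treated at 0.03-40 uM on DIV 13 or 15.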

As for `CCCCc1ccc(O)cc1`, the AC50 in test [1] is 26.1 µM (active); in test [2], 158 µM (active).

For the compound `CCCCN(CC)C(=O)SCCC`, the result in [1] and in [2] was inactive.

In the case of `O=[N+]([O-])c1ccccc1`, the compound was called inactive in [1] and in test [2].

In the case of `CCCN(CCC)c1c([N+](=O)[O-])cc(C(C)C)cc1[N+](=O)[O-]`, the AC50 in [1] is 13.3 µM (active).

With `ClC(Cl)c1ccccc1`, the outcome in test [1] and in test [2] was inactive.

As for `Nc1cc2c3c(c1)C(c1ccccc1)=N[C@@H](NC(=O)c1cccnc1)C(=O)N3CC2`, the call in [1] and in [2] was inactive.

As for `CCCCN(CCCC)SN(C)C(=O)Oc1cccc2c1OC(C)(C)C2`, the compound was called inactive in test [1] and in test [2].

Take `CCOc1ccc(C(C)(C)COCc2cccc(Oc3ccccc3)c2)cc1`: the half-maximal activity concentration (AC50) in test [3] was 25.4 µM (active); in [8] it was 23.8 µM (active); in test [10] it was 28.1 µM (active). The compound was called inactive in [4], in test [5], in [6], in test [7] and in [9].

Turning to `O=c1ssc(Cl)c1Cl`, the call in test [1] was inactive.

For `O=C(O)CF`, the call in [1] was inactive.

Regarding `CCCCC(CC)COP(=O)(Oc1ccccc1)Oc1ccccc1` (stereo not given), the AC50 was 23.7 µM (active) in test [3]; 15 µM (active) in [4]; 10.3 µM (active) in test [9]; 22.1 µM (active) in test [10]; 34.1 µM (active) in test [1]. In addition, the outcome in test [5], in [6], in [7], in [8] and in test [2] was inactive.

`CC(C)(C)OOC(C)(C)C`: the compound was classed as inactive in [1] and in test [2].

With `CCOS(=O)(=O)OCC`, the result in [1] was inactive.

As to `COP(=O)(CCC(=O)NCO)OC`, the outcome in test [3], in test [4], in test [5], in [6], in test [7] and in [8] was inactive. Besides, the result in [9] and in [10] was inactive.

As for `O=C(O)C1C(C(=O)O)C2(Cl)C(Cl)=C(Cl)C1(Cl)C2(Cl)Cl` (stereo not given), the call in [3], in [4], in test [5], in test [6], in test [7] and in test [8] was inactive. Moreover, the outcome in test [9] and in test [10] was inactive.

Take `c1ccc2c(c1)Nc1ccccc1S2`: the half-maximal activity concentration (AC50) was 25.8 µM (active) in test [3]; 27.3 µM (active) in test [6]; 7.45 µM (active) in test [7]; 20 µM (active) in test [8]; 36.9 µM (active) in test [9]; 20 µM (active) in test [10]. The concentration at half-maximal activity (AC50) in test [1] is 41.3 µM (active). In addition, the result in test [4], in test [5] and in test [2] was inactive.

For the compound `CCOC(=O)c1ccccc1C(=O)OCC`, the compound was classed as inactive in test [1] and in [2].

Regarding `CC(Cl)(Cl)C(=O)O`, the compound was called inactive in test [3], in test [4], in test [5], in test [6], in test [7] and in test [8]. In addition, the outcome in test [9], in test [10] and in [1] was inactive.

On to `CCOP(=S)(Oc1ccc([N+](=O)[O-])cc1)c1ccccc1` (stereo not given), for which the compound was classed as inactive in test [3], in [4], in test [5], in test [6], in test [7] and in [8]. Moreover, the call in [9] and in [10] was inactive. In addition, the half-maximal activity concentration (AC50) in [1] was 19.6 µM (active).

On to `Nc1ccc2ccccc2c1`, for which the compound was called inactive in [3], in [4], in [5], in test [6], in [7] and in test [8]. The result in test [9], in test [10] and in [2] was inactive. Also, in [1], the AC50 is 13.8 µM (active).

Regarding `COC(N)=O`, the result in test [1] was inactive.

As to `CCC(C)(C)c1ccc(O)cc1`, the AC50 is 9.06 µM (active) in test [3]; 8.27 µM (active) in test [6]; 9.35 µM (active) in test [9]; 8.24 µM (active) in test [10]; 7.31 µM (active) in [1]. Moreover, the call in test [4], in [5] and in [8] was inactive.

For `CCCCc1ccccc1`, the call in test [1] and in [2] was inactive.

On to `CCCCOCC1CO1` (stereo not given), for which the half-maximal activity concentration (AC50) in test [1] was 77.3 µM (active). Also, in [2], the compound was classed as inactive.

Take `Cc1ccc(N)cc1N`: the result in [3], in test [4], in test [5], in test [6], in test [7] and in test [8] was inactive. Further, the result in test [9] and in test [10] was inactive.

With `c1ccc(OP(Oc2ccccc2)Oc2ccccc2)cc1`, the concentration at half-maximal activity (AC50) in [1] was 76.8 µM (active). Also, in test [2], the outcome was inactive.

In the case of `CCCCN(CCCC)N=O`, the compound was called inactive in [1] and in [2].

Consider `c1nc[nH]n1`, for which the call in test [1] was inactive.

For `CCN(CC)c1ccccc1`, the result in test [1] and in test [2] was inactive.

Take `COCCOCCO`: the call in test [3], in test [4], in [5], in test [6], in [7] and in test [8] was inactive. The compound was called inactive in test [9], in test [10] and in [1].

As to `CC(C)(C)c1ccccc1OP(=O)(Oc1ccccc1)Oc1ccccc1`, the AC50 in [3] is 6.79 µM (active); in [4], 5 µM (active); in test [6], 5 µM (active); in test [7], 5 µM (active); in test [8], 7.61 µM (active); in [9], 8.14 µM (active). In test [10], the AC50 is 6.97 µM (active). Moreover, the compound was called inactive in [5].

On to `CCC1(c2ccccc2)C(=O)N=C(O)NC1=O` (stereo not given), for which the result in test [3], in test [4], in test [5], in test [6], in test [7] and in test [8] was inactive. In addition, the outcome in [9] and in [10] was inactive.

Take `[N-]=[N+]=[N-]`: the result in test [3], in test [4], in test [5], in test [6], in [7] and in test [8] was inactive. Besides, the call in [9], in test [10] and in test [1] was inactive.

Consider `Cc1cccc(N)c1`, for which the compound was classed as inactive in test [1].

Take `Nc1ccc(Cl)cc1`: the call in test [1] and in test [2] was inactive.

For the compound `ClC(Cl)(Cl)c1ccccc1`, the compound was classed as inactive in [3], in test [4], in [5], in test [6], in test [7] and in [8]. For the same compound, the result in test [9] and in [10] was inactive.

`OCC1CO1` (stereo not given): the outcome in test [1] and in [2] was inactive.

Regarding `ClC1=C(Cl)C2(Cl)C3C(Cl)C(Cl)CC3C1(Cl)C2(Cl)Cl` (stereo not given), the AC50 in test [3] is 0.29 µM (active); in test [5] it was 0.309 µM (active); in [8] it was 33.8 µM (active); in [9], 4.29 µM (active); in test [10], 0.283 µM (active). For the same compound, the compound was classed as inactive in [4], in test [6] and in test [7].

As a reminder, the AC50 is the midpoint of the concentration-response curve, whichever way the signal moves.
